From PubChem BioAssay
Potency and affinity values are given separately. Calls of active or inactive are those of the source. A call without a number means that no potency is given here. Unless noted, the rule behind the calls is not given here.

biological target: Calcium-dependent protein kinase 1 (Plasmodium falciparum (isolate 3D7)) (UniProt P62344); experiment: PfCDPK1 kinase inhibitors, biochemical, TCAMS library (AID 1159585; cut-off not given, nearly all actives have IC50 up to about 0.98 µM;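 note: inhibitors leave more ATP so luminescence rises with inhibition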); details: recombinant PfCDPK1, Kinase-Glo ATP depletion luminescence
Sequence (P62344 whole entry, looked up): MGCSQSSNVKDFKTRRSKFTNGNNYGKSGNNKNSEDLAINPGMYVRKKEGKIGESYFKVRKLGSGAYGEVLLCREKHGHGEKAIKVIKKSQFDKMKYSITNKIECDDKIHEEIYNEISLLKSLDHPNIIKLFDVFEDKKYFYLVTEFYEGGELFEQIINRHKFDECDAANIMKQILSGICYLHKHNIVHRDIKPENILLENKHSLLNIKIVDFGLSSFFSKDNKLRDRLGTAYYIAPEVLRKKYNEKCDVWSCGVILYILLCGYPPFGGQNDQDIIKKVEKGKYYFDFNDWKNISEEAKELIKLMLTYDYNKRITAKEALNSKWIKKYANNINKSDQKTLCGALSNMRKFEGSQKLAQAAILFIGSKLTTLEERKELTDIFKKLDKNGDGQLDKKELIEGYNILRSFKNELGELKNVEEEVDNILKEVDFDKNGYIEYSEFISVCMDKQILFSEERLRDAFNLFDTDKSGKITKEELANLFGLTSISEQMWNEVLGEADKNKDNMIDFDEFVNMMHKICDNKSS

| SMILES | outcome |
| --- | --- |
| O=C(Nc1cccc(CN2CCN(C(=O)c3cccc(F)c3)CC2)c1)c1ccco1 | inactive |
| Cc1cc(-c2ccc3c(c2)CCN(CCC2CCC(NC(=O)/C=C/c4cccc(F)c4)CC2)CC3)on1 (stereo not given) | inactive |
| CN(C)c1ccc(CN2CCC(NC(=O)c3ccc(-c4ccccc4Cl)s3)CC2)cc1 | inactive |
| CC(C)c1ccc(NC(=O)c2ccc(C(=O)NC3CCN(Cc4ccsc4)C3)cc2)cc1 (stereo not given) | inactive |
| COc1ccc2nccc(N3CCC(NCCNCc4ccc5c(n4)NC(=O)CO5)C3)c2n1 (stereo not given) | inactive |
| FC(F)(F)c1ccc2nc(-c3ccc(-c4cccc(CNCc5cnn(-c6ccccc6)n5)c4)cc3)[nH]c2c1 | inactive |
| Brc1cc(Br)c2c(c1)C(NCCCNc1nc3ncccc3[nH]1)CCN2 (stereo not given) | inactive |
| O=C(COc1ccccc1)Nn1cnc2ccccc21 | inactive |
| CC1CC(C)CN(CCCNc2ccc(C(=O)Nc3ccc(C(F)(F)F)cc3)cc2[N+](=O)[O-])C1 (stereo not given) | inactive |
| O=C(NCCN1CCCC1)c1ccc(-c2ccc(-c3nc4ccccc4[nH]3)s2)cc1 | inactive |
| COc1ccc(Cc2c(N)nc3nc(N)nc(N)c3c2C)cc1 | inactive |
| CN(C)CCN(C)Cc1ccc(-c2cccc(NC(=O)c3ccc(Cl)cc3)c2)cc1 | inactive |
| CCC1CN2CCc3cc(OC)c(OC)cc3C2CC1CC1NCCc2cc(OC)c(OC)cc21 (stereo not given) | inactive |
| COc1cc2c(cc1CCNCCCCNCCc1cc3c(cc1OC)CCCC3)CCCC2 | inactive |
| O=C(c1ccc(Cl)c(Cl)c1)N1CCc2c([nH]c3ccccc23)C1CN1CCCC1 (stereo not given) | inactive |
| CC(C)(C)C/C=C\c1ccc(C(=O)NCC2CC2)cc1 | inactive |
| c1ccc(CNCc2cccc(-c3ccc(-c4nc5ccccc5[nH]4)s3)c2)cc1 | inactive |
| O=C(NCCCCN1CCC(c2ccc(C(F)(F)F)cc2C(F)(F)F)CC1)c1ccc(NC(=O)c2ccc(Cl)cc2)cc1 | inactive |
| FC(F)(F)c1ccc2nc(-c3ccc(-c4cccc(CNCc5cnn(-c6ccccc6)n5)c4)s3)[nH]c2c1 | inactive |
| Cc1cc(N[C@@H](CC(C)C)C(=O)NC2CCCC2)nc(NCCc2ccc(F)cc2)n1 | inactive |

| SMILES | outcome |
| --- | --- |
| CC1(C)N=C(N)N=C(N)N1c1ccc([N+](=O)[O-])cc1 | inactive |
| Cc1[nH]c(C)c(-c2ccc(C(F)(F)F)cc2)c(=O)c1Br | inactive |
| CCOC(=O)c1ccc(OCc2ccc(-c3ccccc3)cc2)cc1 | inactive |
| Cc1cccc(-n2c(=O)c3c4c(sc3n3c(SCCC(C)C)nnc23)CCCC4)c1 | inactive |
| COc1ccc(NC(=O)[C@H](Cc2ccccc2)Nc2cc(C)nc(NCCc3cccnc3)n2)cc1 | inactive |
| CC(C)(C)c1ccc2nc(-c3ccc(C(=O)NCCCc4ccccc4)cc3)[nH]c2c1 | inactive |
| Cc1cc(NN=Cc2ccc(F)cc2)c2ccc(C(F)(F)F)cc2n1 | inactive |
| CC(=O)Nc1ncc(C(=O)Nc2ccc(-c3cccc(-c4nc5ccc(F)cc5[nH]4)c3)cc2)s1 | inactive |
| COc1cc(C(=O)NC2CCN(Cc3ccccc3)CC2)ccc1-c1nc2cc(Cl)c(C)cc2[nH]1 | inactive |
| COc1cc(C(=O)Nc2cccc(-c3nc4ccccc4[nH]3)c2)ccc1OC(C)=O | inactive |
| CCCN1CCC2(CC1)NC(C(=O)NCCC(C)C)Cc1c2[nH]c2cc(Cl)ccc12 (stereo not given) | inactive |
| Nc1cc(-c2ccc(-c3cccs3)s2)nc2ccccc12 | inactive |
| CN1CCC(Oc2ccc(CN3CC[C@H](NC(=O)c4ccc(Cl)c(Cl)c4)C3)c3ccccc23)C1 (stereo not given in full) | inactive |
| Cc1c(C(=O)[C@@H]2C[C@H]2CN2CCC(N3CCCC3)CC2)sc2ccccc12 | inactive |
| O=S(=O)(NCCN1CCCC1)c1ccc(-c2ccc(CNCc3ccc(F)cc3)cc2)cc1 | inactive |
| Cn1cnc(CCNC(=O)c2ccc(-c3ccc(-c4nc5ccc(C(F)(F)F)cc5[nH]4)s3)cc2)c1 | inactive |
| COc1ccc2c(NN=CC=Cc3ccccc3)cc(C)nc2c1 | inactive |
| CCCCC(CCCC)CN1C(=O)C(c2ccccc2)(c2ccccc2)N=C1N | inactive |
| O=C(NC1CCC(N2CCCC(OCc3ccccc3)C2)CC1)c1cc2ccccc2[nH]1 (stereo not given) | inactive |
| Fc1cc(Cl)ccc1Nc1ccnc2cc(-c3ccc(CN4CCSCC4)o3)ccc12 | inactive |

biological target: Plasmodium falciparum protein kinase 6 (PK6, PF3D7_1337100) (UniProt Q8IDW1); experiment: PfPK6 kinase inhibitors, biochemical, TCAMS library (AID 1159586); details: recombinant PfPK6, Kinase-Glo ATP depletion luminescence
Sequence (Q8IDW1 1-305): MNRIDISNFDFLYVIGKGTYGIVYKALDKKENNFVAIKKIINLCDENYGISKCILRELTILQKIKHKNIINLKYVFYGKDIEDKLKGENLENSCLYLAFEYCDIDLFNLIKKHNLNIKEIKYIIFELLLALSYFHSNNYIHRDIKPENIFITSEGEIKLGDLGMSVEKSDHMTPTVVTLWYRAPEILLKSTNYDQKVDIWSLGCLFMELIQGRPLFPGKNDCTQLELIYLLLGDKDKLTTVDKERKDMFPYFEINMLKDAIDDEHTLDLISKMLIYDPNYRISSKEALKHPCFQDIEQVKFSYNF

| SMILES | outcome |
| --- | --- |
| O=C(Nc1cccc(CN2CCN(C(=O)c3cccc(F)c3)CC2)c1)c1ccco1 | inactive |
| Cc1cc(-c2ccc3c(c2)CCN(CCC2CCC(NC(=O)/C=C/c4cccc(F)c4)CC2)CC3)on1 (stereo not given) | inactive |
| CN(C)c1ccc(CN2CCC(NC(=O)c3ccc(-c4ccccc4Cl)s3)CC2)cc1 | inactive |
| CC(C)c1ccc(NC(=O)c2ccc(C(=O)NC3CCN(Cc4ccsc4)C3)cc2)cc1 (stereo not given) | inactive |
| COc1ccc2nccc(N3CCC(NCCNCc4ccc5c(n4)NC(=O)CO5)C3)c2n1 (stereo not given) | inactive |
| FC(F)(F)c1ccc2nc(-c3ccc(-c4cccc(CNCc5cnn(-c6ccccc6)n5)c4)cc3)[nH]c2c1 | inactive |
| Brc1cc(Br)c2c(c1)C(NCCCNc1nc3ncccc3[nH]1)CCN2 (stereo not given) | inactive |
| O=C(COc1ccccc1)Nn1cnc2ccccc21 | inactive |
| CC1CC(C)CN(CCCNc2ccc(C(=O)Nc3ccc(C(F)(F)F)cc3)cc2[N+](=O)[O-])C1 (stereo not given) | inactive |
| O=C(NCCN1CCCC1)c1ccc(-c2ccc(-c3nc4ccccc4[nH]3)s2)cc1 | inactive |
| COc1ccc(Cc2c(N)nc3nc(N)nc(N)c3c2C)cc1 | inactive |
| CN(C)CCN(C)Cc1ccc(-c2cccc(NC(=O)c3ccc(Cl)cc3)c2)cc1 | inactive |
| CCC1CN2CCc3cc(OC)c(OC)cc3C2CC1CC1NCCc2cc(OC)c(OC)cc21 (stereo not given) | inactive |
| COc1cc2c(cc1CCNCCCCNCCc1cc3c(cc1OC)CCCC3)CCCC2 | inactive |
| O=C(c1ccc(Cl)c(Cl)c1)N1CCc2c([nH]c3ccccc23)C1CN1CCCC1 (stereo not given) | inactive |
| CC(C)(C)C/C=C\c1ccc(C(=O)NCC2CC2)cc1 | inactive |
| c1ccc(CNCc2cccc(-c3ccc(-c4nc5ccccc5[nH]4)s3)c2)cc1 | inactive |
| O=C(NCCCCN1CCC(c2ccc(C(F)(F)F)cc2C(F)(F)F)CC1)c1ccc(NC(=O)c2ccc(Cl)cc2)cc1 | inactive |
| FC(F)(F)c1ccc2nc(-c3ccc(-c4cccc(CNCc5cnn(-c6ccccc6)n5)c4)s3)[nH]c2c1 | inactive |
| Cc1cc(N[C@@H](CC(C)C)C(=O)NC2CCCC2)nc(NCCc2ccc(F)cc2)n1 | inactive |

| SMILES | outcome |
| --- | --- |
| CC1(C)N=C(N)N=C(N)N1c1ccc([N+](=O)[O-])cc1 | inactive |
| Cc1[nH]c(C)c(-c2ccc(C(F)(F)F)cc2)c(=O)c1Br | inactive |
| CCOC(=O)c1ccc(OCc2ccc(-c3ccccc3)cc2)cc1 | inactive |
| Cc1cccc(-n2c(=O)c3c4c(sc3n3c(SCCC(C)C)nnc23)CCCC4)c1 | inactive |
| COc1ccc(NC(=O)[C@H](Cc2ccccc2)Nc2cc(C)nc(NCCc3cccnc3)n2)cc1 | inactive |
| CC(C)(C)c1ccc2nc(-c3ccc(C(=O)NCCCc4ccccc4)cc3)[nH]c2c1 | inactive |
| Cc1cc(NN=Cc2ccc(F)cc2)c2ccc(C(F)(F)F)cc2n1 | inactive |
| CC(=O)Nc1ncc(C(=O)Nc2ccc(-c3cccc(-c4nc5ccc(F)cc5[nH]4)c3)cc2)s1 | inactive |
| COc1cc(C(=O)NC2CCN(Cc3ccccc3)CC2)ccc1-c1nc2cc(Cl)c(C)cc2[nH]1 | inactive |
| COc1cc(C(=O)Nc2cccc(-c3nc4ccccc4[nH]3)c2)ccc1OC(C)=O | inactive |
| CCCN1CCC2(CC1)NC(C(=O)NCCC(C)C)Cc1c2[nH]c2cc(Cl)ccc12 (stereo not given) | inactive |
| Nc1cc(-c2ccc(-c3cccs3)s2)nc2ccccc12 | inactive |
| CN1CCC(Oc2ccc(CN3CC[C@H](NC(=O)c4ccc(Cl)c(Cl)c4)C3)c3ccccc23)C1 (stereo not given in full) | inactive |
| Cc1c(C(=O)[C@@H]2C[C@H]2CN2CCC(N3CCCC3)CC2)sc2ccccc12 | inactive |
| O=S(=O)(NCCN1CCCC1)c1ccc(-c2ccc(CNCc3ccc(F)cc3)cc2)cc1 | inactive |
| Cn1cnc(CCNC(=O)c2ccc(-c3ccc(-c4nc5ccc(C(F)(F)F)cc5[nH]4)s3)cc2)c1 | inactive |
| COc1ccc2c(NN=CC=Cc3ccccc3)cc(C)nc2c1 | inactive |
| CCCCC(CCCC)CN1C(=O)C(c2ccccc2)(c2ccccc2)N=C1N | inactive |
| O=C(NC1CCC(N2CCCC(OCc3ccccc3)C2)CC1)c1cc2ccccc2[nH]1 (stereo not given) | inactive |
| Fc1cc(Cl)ccc1Nc1ccnc2cc(-c3ccc(CN4CCSCC4)o3)ccc12 | inactive |
